Fluorescence fold increase data for 30 compounds are collected here from PubChem BioAssay AID709 (SRMLSC, 2007).

SMILES strings stand for the structures. Hit rate of the full screen: of about 65,000 compounds, about 3,600 (5.5%) were called active.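 Rule for the calls: active = at 10 µM, mean starting fluorescence two-fold or more over control wells; inactive = the rest.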 What follows is part of a selection rich in actives, with near analogues and random picks from the rest.

This assay in a line: intrinsic fluorescence of library compounds, ex339/em460 – biochemical, MLSMR library, data from DPM-DC assay, artefact control, profiling panel (AID 709).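 Note: signal is the first read of a kinetic run.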 The following applies: compound autofluorescence, ex339/em460 nm, NADH buffer; at 10 µM; stronger effect = higher value; 1 = no-compound wells, NADH background.
Take `CCOc1ccccc1N(CC(=O)Nc1ccccc1C(=O)OC)S(C)(=O)=O`: the fluorescence fold increase is 1.11 (inactive).

For `CCOc1ccc(S(=O)(=O)n2ccnc2)c2ccccc12`, the fluorescence fold increase was 1.04 (inactive).

In the case of `O=C(CS(=O)(=O)Cc1ccccc1)NCC1CCCO1` (stereo not given), the fluorescence fold increase is 1.1 (inactive).

In the case of `CN1CCN(S(=O)(=O)c2ccc3[nH]cc(C(=O)O)c(=O)c3c2)CC1`, the fluorescence fold increase was 2.17 (active).

Consider `O=C(c1ccco1)N1CCN(c2cccc(Cl)c2)CC1`, for which the fluorescence fold increase was 1.03 (inactive).

On to `CC1CN(C2CCN(C(=O)COc3ccccc3)CC2)CC(C)O1` (stereo not given), for which the fluorescence fold increase was 1.1 (inactive).

In the case of `C=C(C)Cn1c(SCC(=O)NCc2ccco2)nc2sc3c(c2c1=O)CCC3`, the fluorescence fold increase is 1.09 (inactive).

With `CCc1ccc(Nc2ncc3c(n2)CC(c2ccco2)CC3=O)cc1` (stereo not given), the fluorescence fold increase was 2.39 (active).

Regarding `NC(=O)COc1ccc2c3c(c(=O)oc2c1)CCCCC3`, the fluorescence fold increase is 3.71 (active).

`O=C(CCOc1ccccc1)NCc1ccccc1`: the fluorescence fold increase is 1 (inactive).

On to `CCOc1ccc(Cn2nnc(C(=O)Nc3ccc(OC)cc3OC)c2N)cc1`, for which the fluorescence fold increase is 1.25 (inactive).

With `C=CCNC(=O)c1ccc(C)c(Br)c1`, the fluorescence fold increase is 1.08 (inactive).

For `Cc1cc(C)nc(N(C#N)CC(=O)Nc2ccccc2)n1`, the fluorescence fold increase was 1.1 (inactive).

Consider `Cc1cc(C)c2c(n1)nn1c(N3CCOCC3)cc(C)nc21`, for which the fluorescence fold increase was 2.97 (active).

As to `CN(c1ccccc1)c1ccc(/C=c2\s/c(=C(/C#N)C(=O)C(C)(C)C)n(Cc3ccco3)c2=O)cc1`, the fluorescence fold increase is 0.95 (inactive).

For the compound `O=C(Nc1cccc(OCC(=O)N2CCOCC2)c1)C1CCCCC1`, the fluorescence fold increase is 1.05 (inactive).

On to `COc1ccc(-c2nnc(SCC(=O)c3cccs3)o2)c(OC)c1`, for which the fluorescence fold increase is 1.12 (inactive).

Turning to `CCOC(=O)c1cc2cc(C)ccc2[nH]1`, the fluorescence fold increase is 1.67 (inactive).

In the case of `O=C(Nc1ccncc1)c1cc2ccccc2o1`, the fluorescence fold increase is 1.02 (inactive).

In the case of `COc1ccc(-n2c(C)cc(C(=O)CSc3nnc(-c4cccs4)o3)c2C)cc1`, the fluorescence fold increase is 1.07 (inactive).

Turning to `Cn1c(=O)c2cn(-c3cccc4ccccc34)cc2n(C)c1=O`, the fluorescence fold increase was 1.28 (inactive).

For the compound `CC1CCN(C(=O)CSc2ccc3nnc(-c4cccc(F)c4)n3n2)CC1`, the fluorescence fold increase was 1.4 (inactive).

Consider `Cc1ccc(C(CC(=O)O)Nc2nc(N3CCCCC3)nc(N3CCCCC3)n2)cc1` (stereo not given), for which the fluorescence fold increase is 1.14 (inactive).

Take `CN(C)CCCNc1c2c(c(C#N)c3nc4ccccc4n13)CCC2`: the fluorescence fold increase was 2.1 (active).

In the case of `COc1ccc(N(Cc2cc3cc(OC)ccc3[nH]c2=O)S(C)(=O)=O)cc1`, the fluorescence fold increase was 3 (active).

For the compound `O=C(Nc1c2c(nn1-c1ccc(F)cc1)CS(=O)C2)C12CC3CC(CC(C3)C1)C2` (stereo not given), the fluorescence fold increase was 1.05 (inactive).

Take `O=C1CCCc2c1[nH]c1ccc(Br)cc21`: the fluorescence fold increase was 1.13 (inactive).

Consider `CCN(CC)S(=O)(=O)c1ccc2[nH]cc(C(=O)NCCc3ccccc3)c(=O)c2c1`, for which the fluorescence fold increase is 1.58 (inactive).

With `Cc1cc(C)nc(N2CCN(c3ncnc4c3oc3ccccc34)CC2)n1`, the fluorescence fold increase is 1.27 (inactive).

Turning to `CSc1nc(C)nc2c1c(=O)n(C)c(=O)n2C`, the fluorescence fold increase is 1.11 (inactive).
